Measurements from ChEMBL document CHEMBL3988442, “University of Dundee, Small-Polar-MMV Screening Library” (2021).
Screen size: about 48,000 compounds; about 13,000 (27%) showed an effect of 50% or more. Some of the results follow.

What follows are compounds tested on Wolbachia pipientis (assay: Anti-Wolbachia Cell-Based Screen). Settings: 5 µM.
Format: functional
Design: scale not given: in the data most compounds retested in dose-response had high values

| SMILES | Percent Effect [%] |
| --- | --- |
| CNC(=O)c1cc2c(nc1NCC(C)C)CCN(CCOC)CC2.O=C(O)C(F)(F)F.O=C(O)C(F)(F)F | 1.626 |
| O=C(NCc1ccccc1F)NC1CCCN(c2ncccn2)C1 (centres undefined) | 7.135 |
| CC(C)(C)c1n[nH]c(C2CN(CCc3ccncc3)CCO2)n1 (centres undefined) | 18.66 |
| CNC(=O)c1cnc(/C=C/c2ccc(O)c(OC)c2)s1 | 0.2416 |
| CC(C)(C)C(=O)N1C[C@H](c2ccsc2)[C@H]2CN(Cc3cccs3)CC[C@H]21.Cl | 6.375 |
| CSc1ccc(NC(=O)NCc2nncn2C2CC2)cc1F | 6.164 |
| COCC(C)(O)CNC(=O)Nc1cccc(OC)c1OC (centres undefined) | 4.697 |
| Cc1occc1C(=O)N1C[C@@H](C(=O)NCc2ccco2)C[C@H]2OCC[C@H]21 | 100.5 |
| CC1(C)Cc2nc(C(C)(C)C)ncc2C(NC(=O)CN)C1 (centres undefined) | 108.4 |
| O=C(C1CCOCC1)N1C[C@@H](F)[C@@H](OCc2nc3cc(F)ccc3[nH]2)C1 | -12.95 |
| Cc1nn(-c2ccccc2)nc1C(=O)NCC(c1ccco1)N(C)C (centres undefined) | -4.253 |
| NC(=O)c1cnn2c(C3CCCN(C4CCOCC4)C3)ccnc12 (centres undefined) | 143.8 |
| CCn1cc2c(n1)CN(Cc1sccc1C)CC2COCC1CC1.O=C(O)C(F)(F)F (centres undefined) | 6.988 |
| COC[C@@]12CCO[C@@H]1CCN(Cc1ccc(C)s1)C2.O=C(O)C(F)(F)F | -10.75 |
| Cc1ccc(N2C[C@H]3OCC[C@H]3[C@H](C(=O)NCc3ccco3)C2)nn1 | 0.2496 |
| N#Cc1ccc(N2CCN(C(=O)c3cc(C4CC4)[nH]n3)CC2)c(F)c1 | -1.136 |
| CN(C)C(=O)c1csc(-c2ccoc2)n1 | -7.541 |
| CCS(=O)(=O)N1Cc2ncn(CC3CC3)c2C(COCC2CC2)C1.O=C(O)C(F)(F)F (centres undefined) | 98 |
| O=C1Cc2cc(NC(=O)N3CCCN(Cc4cccs4)CC3)ccc2N1 | -14 |
| CC(C)(C)CNC(=O)CNC(=O)C1CC1 | -0.05069 |
| COc1cccc(S(=O)(=O)NC(=O)CC2CCCO2)c1 (centres undefined) | 94.52 |
| CC(C)c1nsc(N2CCOC3(CCCC3)C2)n1 | -27.55 |
| CC(C)c1csc(C2CCCN(C(=O)c3ccc(=O)n(C)c3)C2)n1 (centres undefined) | 2.326 |
| CC(=O)Nc1nc(-c2ccc(C)c(C)c2)c[nH]1 | -24.79 |
| O=C(Cc1ccccc1Cl)Nc1ccn(CCN2CCOCC2)n1 | -48.65 |
| Cc1nccn1-c1ccc(N2CCC(NC(C)C(C)C)CC2)cc1 (centres undefined) | 16.28 |
| COc1ccc(C(=O)N2CC(=O)N(CC3CC3)CC(O)C2)cc1 (centres undefined) | 115.7 |

| SMILES | Percent Effect [%] |
| --- | --- |
| Cc1c(CNCc2nn(-c3ccccc3)c3c2CCC3)cc(C#N)n1C | -12.67 |
| Cc1nc2c(c(N[C@@H](CO)C(N)=O)n1)Cc1ccccc1OC2 | 104.3 |
| CC(=O)Nc1nc(C(=O)N2CCCC(n3cncn3)C2)cs1 (centres undefined) | 110.6 |
| O=C1CCC(=O)N1CCN1CCC(=Cc2ccccc2)CC1 | -0.4568 |
| O=C(NCCCNc1cccnc1)c1ccc2nccn2c1 | 1.237 |
| CNC(=O)c1cccc(CCNC(=O)N2CCc3ccccc3C2)c1 | 1.406 |
| Nc1nc(CNc2nccc(CCC(F)(F)F)n2)cs1 | 0.6104 |
| COc1ccccc1N1CCN(C(=O)CSC(C)C)C(C)C1 (centres undefined) | -5.211 |
| COC(=O)c1cccc(S(=O)(=O)NC(=O)c2ccccc2F)c1 | 8.807 |
| Cc1cnn(CC2CCCN2C(=O)c2cccc(-n3ccc(C)n3)c2)c1 (centres undefined) | 119 |
| NC(=O)c1cccc(OCCC(=O)NC2CCc3c(F)cccc32)c1 (centres undefined) | 3.003 |
| COC(=O)c1cccc(S(=O)(=O)Nc2ccc(Cl)c(C(N)=O)c2)c1 | -9.655 |
| O=S(=O)(C1CC1)N1CCc2ncnc(N3CCOCC3)c2CC1 | 100.4 |
| O=C(Cn1ccnc1)N1C[C@@H]2CC[C@H](Oc3cccc(F)c3)[C@@H]2C1 | 109 |
| CCc1noc(CS(=O)(=O)C(C)c2nc(C3CC3)no2)n1 (centres undefined) | -17.73 |
| Cc1cn2nc(N3CCCC3C(=O)N3CCSCC3)sc2n1 (centres undefined) | -34.07 |
| CSCCC(=O)NCc1cc2n(n1)CCCN(C1CCCCC1)C2 | 170.8 |
| CCc1nnc2n1CCN(C(=O)c1ccc(-c3ccco3)nc1C)C2 | -7.114 |
| O=S(=O)(Cc1ccccc1)NC[C@H]1Cn2ccnc2CO1 | -7.74 |
| COc1ccccc1CNC(=O)C1=NN(c2ccc(C)cc2)C(=O)CN1 | 1.348 |
| CN(CC1(CO)CCCC1)[C@@H]1c2ccccc2C2(CCNCC2)[C@H]1O | 6.987 |
| CCN(CC1CCOC1)S(=O)(=O)Cc1ccccc1Cl (centres undefined) | -1.168 |
| Cc1cc(C2CCN(C(=O)c3cnn(C)c3)CC2)ccn1 | 94.31 |
| CCOCC1CN(Cc2ccco2)Cc2nccn2C1.O=C(O)C(F)(F)F (centres undefined) | 99.94 |
| CCCC(=O)N1CCC2(CC1)CN(Cc1cccc(C)n1)C(=O)CO2 | 88.89 |
| COc1ccccc1N1CCN(Cc2nc(C)c(C)o2)CC1 | -4.949 |
| CSCCC(=O)N1CCC(c2nccn2Cc2cscn2)CC1 | -27.24 |
